# Results published in PubChem BioAssay.
# Inconclusive results are not listed. The source made the active and inactive calls. Unless noted, the limit is not given here; nearly all actives have AC50 up to about 37 µM.
# Columns and labels:
# [1] = modifiers of HSF1 nuclear foci, imaging, Selleck Cancer Library (AID 1347162; in the data active = plate-normalised HSF1 focus index below about 0.46); conditions: human cells, at 10 µM; SSMD: measured here: HSF1 foci SSMD mean; cell count: measured here: cell number; plate-normalised HSF1 focus index: stronger effect = lower value
# [2] = growth inhibition of DIPG glioma cells, dose response, cell-based, SU-DIPG-XIII, MIPE5.0, CellTiter-Glo, qHTS (AID 1347064; cut-off not given, nearly all actives have AC50 up to about 23 µM;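 as to AC50: cells exposed to compound for 48 hours before the viability read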); conditions: SU-DIPG-XIII viability, CellTiter-Glo ATP luminescence
# [3] = biological target: NAD(+) hydrolase SARM1 (Homo sapiens) (UniProt Q6SZW1); assay: SARM1 TIR NADase inhibitors, cell lysate, NAD-Glo luminescence (AID 1508614;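 active = compound whose remaining NAD level is above about 45 nM, limit read from the data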;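 also: higher remaining NAD means stronger inhibition of SARM1 NADase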); conditions: SAM-TIR HEK293T lysate NADase, at 1 µM, stronger effect = higher value
# [4] = growth inhibition of DIPG glioma cells, dose response, cell-based, SU-DIPG-XIII, MIPE4.0, CellTiter-Glo, qHTS (AID 1347061); conditions: SU-DIPG-XIII viability, CellTiter-Glo ATP luminescence;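 also: cells exposed to compound for 48 hours before readout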
# [5] = LFS_MB_P medulloblastoma growth inhibition, cell-based, chromothripsis tumors, cisplatin or BGB combos (AID 1671449; in the data active = inhibition above about 80%;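 also: cells exposed for 96 hours; 0% = vehicle DMSO and 100% = killing by high DMSO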); conditions: LFS_MB_P medulloblastoma cells
# [6] = HDN33 neuroblastoma growth inhibition, cell-based, chromothripsis tumors, cisplatin or BGB combos (AID 1671450; in the data active = inhibition above about 80%;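 also: cells exposed to compound for four days; 0% = vehicle DMSO and 100% = cell killing by high DMSO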); conditions: HDN33 neuroblastoma cells, stronger effect = higher value
# [7] = ICB984 medulloblastoma cell growth inhibition, synergistic combos for chromothripsis tumors, cisplatin or BGB combos (AID 1671451; call rule not given here;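 also: cells exposed for 96 hours before readout; 0% = vehicle DMSO and 100% = killing by high DMSO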); conditions: ICB984 medulloblastoma cells, drug combinations, stronger effect = higher value
# [8] = LFS_MB_1R medulloblastoma cell growth inhibition, synergistic combos for chromothripsis tumors, cisplatin or BGB combos (AID 1671452; in the data active = inhibition above about 80%;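 also: cells exposed for 96 hours before readout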); conditions: LFS_MB_1R medulloblastoma cells, stronger effect = higher value
# [9] = HTB85 osteosarcoma cell growth inhibition, synergistic combos for chromothripsis tumors, BGB or cisplatin IC20 combos (AID 1671453; in the data active = inhibition above about 80%;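 also: cells exposed for 96 hours before readout; 0% = vehicle DMSO and 100% = high DMSO killing control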); conditions: HTB85 osteosarcoma cells, drug combinations, stronger effect = higher value
# [10] = CRL2098 osteosarcoma cell growth inhibition, synergistic combos for chromothripsis tumors, BGB or cisplatin IC20 combos (AID 1671454; in the data active = inhibition above about 80%;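 also: cells exposed for 96 h before readout; 0% = vehicle DMSO and 100% = killing by high DMSO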); conditions: CRL2098 osteosarcoma cells, drug combinations, stronger effect = higher value
# [11] = HD-MB03 medulloblastoma cell growth inhibition, synergistic combos for chromothripsis tumors, BGB or cisplatin IC20 combos (AID 1671455; in the data active = inhibition above about 83%;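 also: 0% = vehicle DMSO and 100% = high DMSO as cytotoxic control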); conditions: HD-MB03 medulloblastoma cells, stronger effect = higher value
# [12] = UWB1.289 ovarian carcinoma cell growth inhibition, synergistic combos for chromothripsis tumors, BGB or cisplatin combos (AID 1671456; in the data active = inhibition above about 80%;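 also: cells exposed to compound for four days; 0% = vehicle DMSO and 100% = killing by high DMSO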); conditions: UWB1.289 ovarian carcinoma cells, stronger effect = higher value
# [13] = MDA-MB-436 breast carcinoma cell growth inhibition, synergistic combos for chromothripsis tumors, BGB or cisplatin combos (AID 1671458; call rule not given here;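 also: cells exposed for 96 hours; 0% = vehicle DMSO and 100% = killing by high DMSO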); conditions: MDA-MB-436 breast carcinoma growth inhibition, drug combinations, stronger effect = higher value
# [14] = growth inhibition of BT084 medulloblastoma cells, cell-based, ICGC_MB145, cisplatin and BGB IC40 combos (AID 1671461; in the data active = inhibition above about 80%;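 also: cells exposed to drugs for 96 hours; 0% = vehicle DMSO and 100% = high DMSO full killing control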); conditions: drug combinations, stronger effect = higher value
# [15] = growth inhibition of RCMB18 medulloblastoma cells, cell-based, cisplatin and BGB IC40 combos (AID 1671462; in the data active = inhibition above about 80%;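 also: cells exposed to compound for four days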); conditions: stronger effect = higher value
# [16] = growth inhibition of CRL1545 osteosarcoma cells, cell-based, cisplatin and BGB IC20 combos (AID 1671464; in the data active = inhibition above about 80%;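 also: cells exposed to compound for 96 hours before readout; 0% = vehicle DMSO and 100% = high DMSO killing control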); conditions: stronger effect = higher value
# [17] = measured here: combination with BGB IC40, at 0.05 µM
# [18] = measured here: with BGB IC20 combination, at 0.5 µM
# [19] = measured here: with cisplatin IC20 combination, at 0.5 µM
# [20] = measured here: combination with cisplatin, at 0.5 µM
# NAD(+) hydrolase SARM1 (Homo sapiens), sequence (Q6SZW1 whole entry, looked up): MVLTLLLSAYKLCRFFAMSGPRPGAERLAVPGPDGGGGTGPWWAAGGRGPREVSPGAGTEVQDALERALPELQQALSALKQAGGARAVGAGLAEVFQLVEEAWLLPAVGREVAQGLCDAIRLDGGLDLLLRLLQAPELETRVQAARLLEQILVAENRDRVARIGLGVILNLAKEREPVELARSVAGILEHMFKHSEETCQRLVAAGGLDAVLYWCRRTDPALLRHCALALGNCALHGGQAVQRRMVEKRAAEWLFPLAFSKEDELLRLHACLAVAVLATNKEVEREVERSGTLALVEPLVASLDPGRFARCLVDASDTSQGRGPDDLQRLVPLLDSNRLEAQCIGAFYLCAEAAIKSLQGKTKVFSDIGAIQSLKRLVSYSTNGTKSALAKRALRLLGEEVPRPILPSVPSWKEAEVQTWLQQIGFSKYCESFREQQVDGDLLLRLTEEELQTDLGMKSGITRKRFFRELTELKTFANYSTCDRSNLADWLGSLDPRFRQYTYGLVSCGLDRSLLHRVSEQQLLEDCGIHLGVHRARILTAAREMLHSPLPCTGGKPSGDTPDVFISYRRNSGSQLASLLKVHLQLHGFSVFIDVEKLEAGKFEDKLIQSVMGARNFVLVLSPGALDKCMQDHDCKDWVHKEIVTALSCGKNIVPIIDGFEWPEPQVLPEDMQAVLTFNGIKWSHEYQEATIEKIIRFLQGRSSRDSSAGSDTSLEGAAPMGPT
structure (smiles),measurement,setting,value
COc1cc(Nc2c(C#N)cnc3cc(OCCCN4CCN(C)CC4)c(OC)cc23)c(Cl)cc1Cl,SSMD,[1],-18.3
same,cell count,[1],5030
same,plate-normalised HSF1 focus index,[1],0.345 (active)
O=C(O)c1nc(=O)[nH]c(=O)[nH]1,outcome,[2],inactive
C[C@@H]1C[C@H]2[C@@H]3CCC4=CC(=O)C=C[C@]4(C)[C@@]3(Cl)[C@@H](O)C[C@]2(C)[C@@]1(OC(=O)c1ccco1)C(=O)CCl,remaining NAD,[3],10 nM (inactive)
CC(C)(C)C(=O)OCOP(=O)(COCCn1cnc2c(N)ncnc21)OCOC(=O)C(C)(C)C,AC50,[4],20.9 µM (active)
same,AC50,[2],18.6 µM (active)
C#Cc1cccc(Nc2ncnc3cc(OCCOC)c(OCCOC)cc23)c1,SSMD,[1],2.72
same,cell count,[1],6730
same,plate-normalised HSF1 focus index,[1],1.14 (inactive)
NC(=O)Cc1cccc(C(=O)c2ccccc2)c1N,outcome,[4],inactive
COc1nc(N)nc2c1ncn2[C@@H]1O[C@H](CO)[C@@H](O)[C@@H]1O,outcome,[4],inactive
same,remaining NAD,[3],10 nM (inactive)
Cc1c(C(=O)NN2CCCCC2)nn(-c2ccc(Cl)cc2Cl)c1-c1ccc(Cl)cc1,AC50,[4],20.9 µM (active)
O=c1[nH]c(=O)n([C@H]2C[C@H](O)[C@@H](CO)O2)cc1C(F)(F)F,outcome,[4],inactive
same,outcome,[2],inactive
same,remaining NAD,[3],10 nM (inactive)
same,inhibition,"[5]; at 0.5 µM, stronger effect = higher value",36.4% (inactive)
same,inhibition,"[5]; measured here: combination with BGB IC20, at 0.005 µM",-2.27%
same,inhibition,"[5]; measured here: combination with BGB IC40, at 0.005 µM",-21%
same,inhibition,[5]; [17],-26.7%
same,inhibition,"[5]; measured here: combination with cisplatin, at 0.5 µM, stronger effect = higher value",71.9%
same,inhibition,"[5]; measured here: combination with cisplatin, at 5 µM, stronger effect = higher value",-10%
same,inhibition,"[6]; BGB combo, at 5 µM",76.1%
same,inhibition,[6]; at 0.5 µM,-26.4% (inactive)
same,inhibition,"[6]; cisplatin combo, at 5 µM",74.4%
same,inhibition,[6]; [18],-34.8%
same,inhibition,[6]; [19],-33.1%
same,inhibition,"[6]; single agent, at 5 µM",78.3%
same,inhibition,"[7]; BGB IC20 combo, at 0.005 µM",-20%
same,inhibition,"[7]; BGB IC40 combo, at 0.005 µM",-34.3%
same,inhibition,"[7]; BGB IC40 combo, at 0.05 µM",-24%
same,inhibition,[7]; at 0.5 µM,-27.9% (inactive)
same,inhibition,"[7]; cisplatin combo, at 0.05 µM",-27.5%
same,inhibition,"[7]; cisplatin combo, at 0.5 µM",-36.1%
same,inhibition,"[7]; cisplatin combo, at 5 µM",-29.6%
same,inhibition,"[7]; measured here: 5 uM single agent, at 5 µM",-19.3%
same,inhibition,[8]; at 0.5 µM,-42% (inactive)
same,inhibition,[8]; [17],-48.3%
same,inhibition,[8]; [20],-37.1%
same,inhibition,"[8]; measured here: combination with cisplatin, at 5 µM",-50.8%
same,inhibition,[9]; at 0.5 µM,-26.4% (inactive)
same,inhibition,"[9]; measured here: with BGB IC20, at 0.5 µM",-56.9%
same,inhibition,"[9]; measured here: with BGB IC20, at 5 µM",-39.6%
same,inhibition,"[9]; measured here: with cisplatin IC20, at 0.5 µM",-12.8%
same,inhibition,"[9]; measured here: with cisplatin IC20, at 5 µM",1.86%
same,inhibition,"[9]; single agent, at 5 µM",7.02%
same,inhibition,[10]; at 0.5 µM,-101% (inactive)
same,inhibition,"[10]; measured here: combination with BGB at IC20, at 0.5 µM",-90.6%
same,inhibition,"[10]; measured here: combination with cisplatin at IC20, at 0.5 µM",-100%
same,inhibition,[11]; at 0.5 µM,46.7% (inactive)
same,inhibition,"[11]; measured here: combo with BGB at IC20, at 0.5 µM",44.2%
same,inhibition,"[11]; measured here: combo with cisplatin at IC20, at 0.5 µM",72.4%
same,inhibition,[12]; at 0.5 µM,-11.1% (inactive)
same,inhibition,"[12]; measured here: inhibition with BGB combination, at 0.05 µM",-14.4%
same,inhibition,"[12]; measured here: inhibition with cisplatin combination, at 0.05 µM",-6.35%
same,inhibition,[13]; at 0.5 µM,-22.5% (inactive)
same,inhibition,"[13]; measured here: BGB combination, at 0.5 µM",-18.8%
same,inhibition,"[13]; measured here: BGB combination, at 5 µM",1.19%
same,inhibition,"[13]; measured here: cisplatin combination, at 0.5 µM",-44.6%
same,inhibition,"[13]; measured here: cisplatin combination, at 5 µM",12.8%
same,inhibition,[14]; at 0.5 µM,-27.4% (inactive)
same,inhibition,"[14]; cisplatin combination, at 0.5 µM",-13.4%
same,inhibition,"[14]; cisplatin combination, at 5 µM",-12.4%
same,inhibition,"[14]; measured here: BGB IC40 combination 0.05 uM, at 0.05 µM",-6.58%
same,inhibition,"[14]; single agent, at 5 µM",-41.3%
same,inhibition,[15]; at 0.5 µM,-14.2% (inactive)
same,inhibition,"[15]; cisplatin combo, at 5 µM",-41.9%
same,inhibition,"[15]; measured here: BGB IC40 combination, at 0.05 µM",-13.9%
same,inhibition,[15]; [20],-28.5%
same,inhibition,"[15]; single agent, at 5 µM",-39.2%
same,inhibition,[16]; at 0.5 µM,-43.3% (inactive)
same,inhibition,[16]; [18],-61.7%
same,inhibition,[16]; [19],-37.1%
same,inhibition,"[16]; single agent, at 0.05 µM",-89%
same,inhibition,"[16]; single agent, at 5 µM",33.7%
O=C(O)c1c(Cl)c(Cl)c(Cl)c(Cl)c1-c1c2cc(I)c(=O)c(I)c-2oc2c(I)c(O)c(I)cc12,AC50,[4],16.6 µM (active)
same,AC50,[2],6.61 µM (active)
CCCCCCCCOc1ccccc1C(=O)Nc1ccc(C(=O)OCC[N+](C)(CC)CC)cc1,outcome,[4],inactive
CN1C[C@H]2c3ccccc3Oc3ccc(Cl)cc3[C@@H]2C1,outcome,[4],inactive
O=C(OC1C[C@H]2CC[C@@H](C1)[N+]21CCCC1)C(O)(c1ccccc1)c1ccccc1 (stereo partly specified),remaining NAD,[3],10 nM (inactive)
COc1cccc(N(C)C(=S)Oc2ccc3c(c2)CCCC3)n1,outcome,[4],inactive
Cc1ccc(-c2ncc(Cl)cc2-c2ccc(S(C)(=O)=O)cc2)cn1,outcome,[2],inactive
CC(=O)O[C@@]12CO[C@@H]1C[C@H](O)[C@@]1(C)C(=O)[C@H](O)C3=C(C)[C@@H](OC(=O)[C@H](O)[C@@H](NC(=O)OC(C)(C)C)c4ccccc4)C[C@@](O)([C@@H](OC(=O)c4ccccc4)[C@H]21)C3(C)C,outcome,[2],inactive
same,remaining NAD,[3],10 nM (inactive)
Cc1c(C)c2c(c(C)c1O)CCC(C)(COc1ccc(CC3SC(=O)NC3=O)cc1)O2 (stereo unspecified),outcome,[2],inactive
COC(=O)C1=C(C)NC(C)=C(C(=O)OCCN2CCN(C(c3ccccc3)c3ccccc3)CC2)C1c1cccc([N+](=O)[O-])c1 (stereo unspecified),AC50,[2],8.33 µM (active)
same,remaining NAD,[3],10 nM (inactive)
C=CCc1cc(OC)c(O)c(C(=O)NCCO)c1,outcome,[4],inactive
CCC(C)(C)c1ccc(CC(C)CN2C[C@@H](C)O[C@@H](C)C2)cc1 (stereo partly specified),remaining NAD,[3],10 nM (inactive)
Clc1cccc(C(c2ccc3nc[nH]c3c2)n2ccnc2)c1 (stereo unspecified),outcome,[2],inactive
